# In article PMC5540273 (PLoS ONE, 2017):
# Tested on: LRRK2
# Details: concentration: 1 μM, replicates: in singlicate; n = 1
# 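Note: KINOMEscan kinase panel screen.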
row,SMILES,%Inh
1,CNc1nccc(-c2c(-c3ccc(F)cc3)ncn2C2CCN(C)CC2)n1 [SB-222903],0%
2,CCn1c(-c2ccncc2)nc2cnccc21 [SB-735216],0%
3,Clc1cc(Nc2ncnc3cc[nH]c23)ccc1OCc1ccccn1,0%
4,CN1CCC(n2cnc(-c3ccc(F)cc3)c2-c2ccnc(NC3CCNCC3)n2)CC1 [SB-229482],0%
5,Fc1ccc(-c2ncn(CCCNCc3ccccc3)c2-c2ccncc2)cc1,0%
6,Cc1ccc(NC(=O)c2cccc(C#N)c2)cc1-c1ccc(C(=O)Nc2ccncc2)cc1 [GSK1398463],28%
7,O=C(c1ccc(-c2cc(-c3c[nH]nc3-c3ccccn3)ccn2)cc1)N1CCCC1 [GW792479],10%
8,Cl.c1ccc(Cn2ccc3cc(Nc4ncnc5ccccc45)ccc32)cc1 [GW275568],0%
9,CS(=O)(=O)CCNCc1ccc(-c2ccc3ncnc(Nc4ccc(OCc5ccccc5)c(Cl)c4)c3c2)o1.Cl [GW574783],22%
10,CCC(CC)(CC)n1cnc2c(N)ncnc21 [SKF-97620],9%
11,CC(C)(C)OC(=O)NC1CCCN(c2cc(-c3ccc4c(N)n[nH]c4c3)nc(N)n2)C1 (centres unmarked) [GSK2286096],0%
12,O=C(Nc1ccccc1F)NC1CCN(c2ccnc(Nc3ccc(F)cc3)n2)C1 (centres unmarked) [GSK1379722],39%
13,Cl.c1ccc(Cn2ncc3cc(Nc4ncnc5ccccc45)ccc32)cc1 [GW273749],0%
14,CC(=O)Nc1n[nH]c2ncc(-c3ccccc3)cc12 [SB-548492],0%
